Experimental findings from PubChem BioAssay (NCATS) are described below.

Unmarked numbers belong to inactive results. Results filed as inconclusive are left out. The source made the active and inactive calls. Unless noted, calls follow the shape of the dose curve; as a rule, active = well fitted curve in the direction sought with a large enough effect; inconclusive = small, poorly fitted or top-dose-only effect, or another doubt; inactive = no such curve, though single readings can be large; an effect the other way counts as inactive or inconclusive.

Test [1] in a line: Validation of Assay for Modulators of Lamin A Splicing (AID 1459; active = well fitted curve in the direction sought with a large enough effect in the signal ratio; the % refers to the signal ratio;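 also: cells exposed to compound for two days before reading; 0% is about no effect; ratio rise marks activators and ratio drop marks inhibitors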). Summed up: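 Splicing correction read as GFP (500-530 nm) over DsRed2 (575-640 nm) object intensity after 48 h compound exposure of reporter HeLa S3 clones (600 cells/well, 2% FBS medium); ancitabine and cycloheximide titrations, 0.5% DMSO as vehicle.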
In test [2] the target is DNA repair nuclease/redox regulator APEX1 (Homo sapiens) (UniProt P27695). The test can be described thus: qHTS Validation Assay for Inhibitors of the Human Apurinic/apyrimidinic Endonuclease 1 (APE1) (AID 1705;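 also: TAMRA fluorescence gain over two minutes as APE1 cuts a quenched THF abasic duplex; series mostly up to about 57 µM; % is scaled to controls: 0 for no effect and ±100 for the full control effect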). Summed up:
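Activity read as rising fluorescence (598 nm emission, 525 nm excitation) from incision of a TAMRA/BHQ-2 duplex carrying a THF abasic site (50 nM). Compound and enzyme sat 15 min at RT before substrate start; signal change between first and third 60-s reads.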

The target of test [3] is ATP-dependent DNA helicase Q1 (Homo sapiens) (UniProt P46063). The test can be described thus: qHTS Validation Assay for Inhibitors of RecQ-Like Dna Helicase 1 (RECQ1) (AID 2353).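 Also: plate controls were DMSO vehicle for no effect and enzyme-free control for full effect.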 The method, boiled down: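 RECQ1T1 50 nM; forked duplex (20 bp + 30-nt ss tails) 200 nM, ATP 2 mM final; pH 8.0, 2 mM MgCl2, 2.5 ug/ml poly(dI-dC); 15 min compound preincubation; discontinuous kinetic read over 2 h at RT.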
Chain of ATP-dependent DNA helicase Q1 (Homo sapiens) (P46063 whole entry, looked up): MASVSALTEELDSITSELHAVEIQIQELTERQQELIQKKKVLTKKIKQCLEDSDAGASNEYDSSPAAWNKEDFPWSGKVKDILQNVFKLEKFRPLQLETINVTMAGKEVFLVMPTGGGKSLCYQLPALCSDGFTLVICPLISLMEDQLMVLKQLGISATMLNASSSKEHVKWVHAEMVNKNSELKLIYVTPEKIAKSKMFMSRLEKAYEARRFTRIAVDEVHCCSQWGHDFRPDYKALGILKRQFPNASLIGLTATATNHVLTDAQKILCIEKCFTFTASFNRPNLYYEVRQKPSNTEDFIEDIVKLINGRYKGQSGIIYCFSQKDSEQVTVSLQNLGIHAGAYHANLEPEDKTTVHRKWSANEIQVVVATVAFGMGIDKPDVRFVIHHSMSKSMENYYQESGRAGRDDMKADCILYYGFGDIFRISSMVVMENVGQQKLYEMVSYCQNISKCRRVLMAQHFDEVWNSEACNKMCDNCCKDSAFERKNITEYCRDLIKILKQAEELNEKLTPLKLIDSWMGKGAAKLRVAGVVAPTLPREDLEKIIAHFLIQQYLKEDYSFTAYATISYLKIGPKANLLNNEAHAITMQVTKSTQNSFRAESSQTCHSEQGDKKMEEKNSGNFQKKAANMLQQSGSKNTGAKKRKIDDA

A short description of test [4]: Quantitative high throughput screen for delayed death inhibitors of the malarial parasite plastid, 96 hour incubation (AID 488745). Also: potency is read from the fitted curve at half-maximal effect; nearly all actives have a fitted effect of over 70% in size. The method, boiled down:
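Readout is firefly luciferase luminescence from an integrated reporter in P. falciparum; lower signal marks inhibited growth. Cultures at 2% hematocrit and 0.1% parasitemia were treated with compound across two generations (96 h, 37 C, 5% CO2).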

The nature of test [5]: Quantitative high throughput screen for delayed death inhibitors of the malarial parasite plastid, 48 hour incubation (AID 488752). Also: potency is read from the fitted curve at half-maximal effect; nearly all actives have a fitted effect of over 65% in size. The method, boiled down:
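First, compound was pinned into RPMI 1640 medium containing 0.5% Albumax. Next, reporter-parasite-infected erythrocytes were added to 2% hematocrit and 0.1% parasitemia. After 48 h at 37 C under 5% CO2, luciferase detection reagent was added and luminescence read.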

The target of test [6] is Thyrotropin-releasing hormone receptor (Homo sapiens) (UniProt P34981). Briefly: qHTS for Small Molecule Agonists and Allosteric Enhancers of Human TRH Receptor: Validation Screen for Agonists (AID 493127;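 active = calcium activation more than 3 SD above the typical response in the agonist read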;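 also: intracellular calcium rise by fluo-8 fluorescence before TRH EC20 addition; 0% is about no effect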). The following applies: TRH receptor agonist cell assay; at 2 µM; active compounds read high. The method, boiled down:
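Compounds are added by online pintool to dye-loaded TRHR cells while fluorescence is recorded every second. A rise in calcium signal during the agonist read marks activation; a later 10 nM TRH addition (EC20) serves the separate enhancer mode.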

The target in test [7] is Galactokinase (Homo sapiens) (UniProt P51570). Briefly: qHTS Validation Assay for Inhibitors of Human Galactokinase (GALK) (AID 493189). Also: 0% is about no effect. Summed up:
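Inhibition was measured as remaining ATP, detected by luciferase luminescence after a 1 h room-temperature reaction. Final conditions: 5 nM GALK, 100 uM galactose, 35 uM ATP, pH 8.0 HEPES buffer.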

Test [8] can be described thus: Validation screen for small molecules that induce DNA re-replication in SW480 colon adenocarcinoma cells (AID 504364). Also: 0% is about no effect. The method, boiled down:
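Image-based qHTS: compounds were incubated with SW480 cells for 48 hr, nuclei stained with Hoechst, and per-nucleus fluorescence intensity scanned to flag cells with excess DNA content.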

For test [9], the target named is Calcium and integrin-binding protein 1 (Homo sapiens) (UniProt Q99828). The test can be described thus: Confirmatory qHTS for Identification of Calcium Integrin Binding Protein 1 (CIB1) Competitor (AID 1508617). Also: % is scaled to controls: 0 for no effect and ±100 for the full control effect; nearly all actives have a fitted effect of over 65% in size. The method, boiled down:
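Confirmatory qHTS measures displacement of a FITC-alphaIIb peptide (100 nM) from CIB1-GST (1 uM) by fluorescence polarization. Calcium-containing HEPES buffer, pH 7.4; two 15 min room-temperature incubations.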

Chain of Calcium and integrin-binding protein 1 (Homo sapiens) (Q99828 whole entry, looked up): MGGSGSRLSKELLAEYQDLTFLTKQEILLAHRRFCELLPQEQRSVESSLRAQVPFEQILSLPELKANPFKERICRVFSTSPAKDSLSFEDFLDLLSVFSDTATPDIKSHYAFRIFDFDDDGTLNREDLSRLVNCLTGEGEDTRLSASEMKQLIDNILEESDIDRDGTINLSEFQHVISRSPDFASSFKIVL
Chain of DNA repair nuclease/redox regulator APEX1 (Homo sapiens) (P27695 whole entry, looked up): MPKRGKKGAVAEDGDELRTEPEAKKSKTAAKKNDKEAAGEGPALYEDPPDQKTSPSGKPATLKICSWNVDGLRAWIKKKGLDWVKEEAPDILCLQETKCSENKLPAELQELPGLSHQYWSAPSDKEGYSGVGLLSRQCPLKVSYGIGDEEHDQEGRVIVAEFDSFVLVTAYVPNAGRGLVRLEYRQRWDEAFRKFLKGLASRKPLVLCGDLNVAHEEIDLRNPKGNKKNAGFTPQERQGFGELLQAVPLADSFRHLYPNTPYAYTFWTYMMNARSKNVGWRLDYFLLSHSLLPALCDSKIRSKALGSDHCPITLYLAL
Chain of Galactokinase (Homo sapiens) (P51570 whole entry, looked up): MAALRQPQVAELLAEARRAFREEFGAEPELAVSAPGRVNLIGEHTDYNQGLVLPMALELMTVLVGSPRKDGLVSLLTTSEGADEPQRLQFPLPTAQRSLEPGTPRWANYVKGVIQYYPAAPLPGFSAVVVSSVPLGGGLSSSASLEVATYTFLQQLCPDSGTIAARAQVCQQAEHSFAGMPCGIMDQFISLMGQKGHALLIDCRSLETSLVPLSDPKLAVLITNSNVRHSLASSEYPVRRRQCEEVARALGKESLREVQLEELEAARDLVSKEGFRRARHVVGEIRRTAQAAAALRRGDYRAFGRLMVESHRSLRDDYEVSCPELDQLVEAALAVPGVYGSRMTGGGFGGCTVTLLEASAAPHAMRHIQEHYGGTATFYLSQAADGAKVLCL
Chain of Thyrotropin-releasing hormone receptor (Homo sapiens) (P34981 whole entry, looked up): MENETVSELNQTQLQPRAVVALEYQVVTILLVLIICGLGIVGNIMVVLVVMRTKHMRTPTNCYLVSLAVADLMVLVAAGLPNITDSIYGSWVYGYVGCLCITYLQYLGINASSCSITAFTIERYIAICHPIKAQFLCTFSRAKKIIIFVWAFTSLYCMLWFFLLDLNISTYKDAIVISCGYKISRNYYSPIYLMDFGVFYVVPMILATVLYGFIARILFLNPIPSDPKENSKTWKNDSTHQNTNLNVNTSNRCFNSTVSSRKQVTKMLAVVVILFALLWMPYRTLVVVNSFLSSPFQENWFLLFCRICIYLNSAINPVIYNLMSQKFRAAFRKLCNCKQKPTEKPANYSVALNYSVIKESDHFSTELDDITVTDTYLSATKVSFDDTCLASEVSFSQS

`C[C@]12C=CC(=O)C=C1CCC1C2=CC[C@]2(C)[C@@H](C(=O)CN3CCN(c4cc(N5CCCC5)nc(N5CCCC5)n4)CC3)CC[C@@H]12` (some centres undefined): the result in test [1], in test [7] and in [8] was inactive. For the same compound, the Potency entry in [2] and in [3] was “inactive” in each case. In addition, the Potency in test [4] and in test [5] was 13.1 µM (active) each time. Further, the activation in test [6] is 1.5%.
Turning to `COc1ccc2c(=O)n3nc(Nc4cccc(N5CCN(C)CC5)c4)sc3nc2c1`, the Potency entry in test [9] is “inactive”.
